Bioassay records deposited in PubChem BioAssay by several laboratories.
Shown are actives, neighbours in structure and some others; about 1.2% of the full set was active somewhere.
Vc quorum ag – induces V. cholerae light production without autoinducers; V. cholerae BH1578 lux reporter, luminescence, 6 h; 350,000 compounds, 0.16% hits; activation, % at 18.7 µM; in the data active = activation mostly above about 9.7%, no sharp cut-off
ugtP null kill – kills S. aureus RN4220 lacking UgtP; AID 1259309; S. aureus RN4220 ugtP deletion, OD600 growth, 16 h; 330,000 compounds, 0.54% hits; growth inhibition, % (test concentration not listed); in the data active = growth inhibition above about 68%;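 note: plate controls were untreated wells for no effect and antibiotic for full effect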
Sa RN4220 lethal – S. aureus RN4220 growth inhibition. 330,000 compounds, 0.33% hits. inhibition, % (concentration not given with the values). OD600, 16 h; in the data active = inhibition above about 85%;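 note: plate controls were untreated cells for no effect and reference antibiotic for full effect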
Mtb betalactam – beta-lactam sensitization of Mtb H37Rv; M. tuberculosis H37Rv growth with meropenem, percent inhibition; inhibition, % at 25 µM; 330,000 compounds, 0.27% hits; AID 434955; call rule not given here;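 note: growth measured after seven days incubation then overnight dye step; 0% = bacteria only wells and 100% = bacteria with antibiotic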
PfHsp40 yeast – rescue of PfHsp40-mediated yeast toxicity; 340,000 compounds, 0.68% hits; AID 504582; growth rescue, % at 12.5 µM; S. cerevisiae expressing PfHsp40, growth rescue, ATP luminescence; in the data active = growth rescue above about 28%, passing the limit was not always enough;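 note: yeast W303a lacking pdr1 and pdr3 grown in galactose medium; growth measured after three days at 30 °C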
Active calls of the source: *.

Results for CN1CC2C(c3ccc(Cl)nc3)C3(c4ccccc4)CC2(C3)C1c1ccccc1 (stereo unspecified) ?
ugtP null kill: -1.1; Sa RN4220 lethal: 1.4

How did Cc1ccc(S(=O)(=O)Nc2ccc3ccccc3c2)cc1 do in these assays?
Vc quorum ag: inactive; ugtP null kill: 12.5; Sa RN4220 lethal: -1.7; PfHsp40 yeast: -0.6

What do the screens show for `CCc1ccc(OCc2n[nH]c(=S)n2C(C)CCCC(C)C)cc1` (stereo unspecified)?
Vc quorum ag: -0.2; ugtP null kill: -3.3; Sa RN4220 lethal: 2.3; Mtb betalactam: 1.6; PfHsp40 yeast: 56.7*

What do the screens show for `CC(=NNC(=O)C(O)c1ccccc1)c1ccc(C)s1` (stereo unspecified)?
ugtP null kill: -1.4; Sa RN4220 lethal: -2.4

Results for O=C(COC(=O)c1ccc([N+](=O)[O-])o1)NC1CCCc2ccccc21 (stereo unspecified) ?
Vc quorum ag: inactive; ugtP null kill: 2.8; Sa RN4220 lethal: 5.3; Mtb betalactam: 73.7; PfHsp40 yeast: 261.5*

What do the screens show for `C#CCOCCOCCOCCNc1nc(N2CCN(C(=O)CCCCCCCCCCNC(=O)Cn3cc(CCCCCN)nn3)CC2)nc(N2CCN(C(=O)CCCCCCCCCCNC(=O)[C@H]([C@@H](C)CC)n3cc(CCCCN=C(N)N)nn3)CC2)n1`?
Vc quorum ag: inactive; Mtb betalactam: -10.2; PfHsp40 yeast: 29.1*

How did C/C(=N\Nc1ccc([N+](=O)[O-])cc1)c1ccc(O)cc1 do in these assays?
Vc quorum ag: inactive; Mtb betalactam: -0.6; PfHsp40 yeast: 180.0*

What do the screens show for `O=[N+]([O-])c1ccc2[nH]c(O)c(N=NC(=S)Nc3cccnc3)c2c1`?
Vc quorum ag: -0.4; ugtP null kill: 9.5; Sa RN4220 lethal: 13.2; Mtb betalactam: 1.0; PfHsp40 yeast: 40.8*

What do the screens show for `COc1ccc(CN(C)C(=O)COC(=O)c2ccc(-c3ccccc3)cc2)c(OC)c1OC`?
Vc quorum ag: inactive; ugtP null kill: 12.1; Sa RN4220 lethal: 10.0; PfHsp40 yeast: 67.6*

How did COc1ccc(C=NNC(=O)c2nc(-c3ccccc3)cc(-c3ccccc3)n2)cc1OC do in these assays?
ugtP null kill: -6.4; Sa RN4220 lethal: 4.0

Results for Cc1cccc(C=NNC(=O)c2c(-c3ccccc3)noc2C)c1O ?
ugtP null kill: 5.1; Sa RN4220 lethal: -13.4

What do the screens show for `CCN1C(=NCCOC)NC(c2cccs2)C(C(=O)OC)=C1C` (stereo unspecified)?
ugtP null kill: -0.8; Sa RN4220 lethal: 2.1

What do the screens show for `CN(C)[C@@H]1C(=O)C(C(N)=O)=C(O)[C@@]2(O)C(=O)C3=C(O)c4c(O)cccc4[C@@](C)(O)C3[C@H](O)C12` (stereo partly specified)?
Vc quorum ag: -0.7; Mtb betalactam: 5.7; PfHsp40 yeast: inconclusive

How did CC(C)(C)OC(=O)CC1CC=CCC(CC(=O)N(CCO)Cc2ccccc2)C(=O)NCC(c2ccccc2)OC1=O (stereo unspecified) do in these assays?
ugtP null kill: 4.6; Sa RN4220 lethal: 3.6

How did CCOc1ccc(CCNC(=O)COC(=O)Cc2c[nH]c3ccccc23)cc1OCC do in these assays?
Vc quorum ag: -1.2; ugtP null kill: 0.6; Sa RN4220 lethal: 3.4; Mtb betalactam: -5.2; PfHsp40 yeast: 0.5

Results for CCN(C(=O)CSc1nncn1-c1ccccc1)c1c(N)n(Cc2ccccc2)c(=O)[nH]c1=O ?
Vc quorum ag: -0.3; ugtP null kill: 5.2; Sa RN4220 lethal: 3.5; Mtb betalactam: -4.2; PfHsp40 yeast: 26.7*

How did Cn1c(CNc2ccc(Cl)cc2)nnc1SCc1ccccc1 do in these assays?
Vc quorum ag: -0.3; ugtP null kill: -3.0; Sa RN4220 lethal: -7.8; Mtb betalactam: 1.8; PfHsp40 yeast: 142.6*

How did CCOc1cc(C=NNC(=O)c2cccs2)ccc1OC(=O)N1CCOCC1 do in these assays?
ugtP null kill: -0.1; Sa RN4220 lethal: 4.0

How did O=c1[nH]sc2cc(F)ccc12 do in these assays?
Vc quorum ag: 1.7; ugtP null kill: 87.4*; Sa RN4220 lethal: 98.1*; PfHsp40 yeast: 0.7

Results for Cc1[nH]n(C(N)=S)c(=O)c1N=Nc1ccc2ccccc2c1 ?
Vc quorum ag: -0.3; ugtP null kill: -7.3; Sa RN4220 lethal: 1.1; PfHsp40 yeast: 54.9*

How did O=[N+]([O-])c1cccc(-c2csc(NN=Cc3cccc(O)c3)n2)c1 do in these assays?
ugtP null kill: 93.7*; Sa RN4220 lethal: 84.5

What do the screens show for `O=C(c1ccc(O)c(Br)c1)c1cc(Br)ccc1O`?
Vc quorum ag: -5.0; ugtP null kill: 84.4*; Sa RN4220 lethal: 76.8; PfHsp40 yeast: 7.9
